Source: PubChem
Sampled rows, rich in hits. Any-hit rate of the full collection: about 1.6%.
p53ts 39C tox – cytotoxicity in p53ts cells at nonpermissive temperature; H1299-p53A138V viability at 39C, ATP luminescence, 24 h; Potency, µM (titrated, usually from 46.1 µM), inactives show at the top dose activity change, negative = cell killing, usual class: cytotoxic; 130,000 tested, 1.5% active; AID 902; further: potency means the concentration at half of the fitted maximal effect; on the % scale 0 is the no-effect control and ±100 the full control effect; nearly all actives have a fitted effect of over 55% in size
p53ts 32C kill – cytotoxicity in p53ts cells at permissive temperature; H1299-p53A138V at 32C, ATP luminescence viability, 24 h; Potency, µM (top dose mostly 46.1 µM), without a hit: top-dose activity change, negative = cytotoxicity, actives largely listed as cytotoxic; 130,000 tested, 0.93% active; AID 924;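 further: potency means the concentration at half of the fitted maximal effect; 0% = DMSO and -100% = full killing by reference compound; nearly all actives have a fitted effect of over 55% in size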
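Cells: H1299 p53ts (A138V), 600/well, pre-incubated 16–30 h at 37C. Cpd up to 46 uM, 24 h, 32C. Readout: ATPlite luminescence, 20 min RT. Normalization: DMSO vs tamoxifen 100 uM. AC50 by Hill equation.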
Peg3 imprint – induces erasure of genomic imprints in mouse ES cells; mouse ES Peg3-LacZ reporter, beta-gal luminescence, 40 h; Potency, µM (titrated, usually from 60.7 µM), for the others: at the highest dose activity change, positive = activation, actives largely listed as activators; 110,000 tested, 0.02% active; AID 1948; further: potency means the concentration at half of the fitted maximal effect
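Readout: BetaGlo luminescence (5 min, room temp) for LacZ from the normally silent maternal Peg3 allele in female Peg3LacZ-Neo ES cells. Cells 300/well, 40 h, 37C, 5% CO2. Data normalized per plate to negative controls.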
HBB splice mod – alters splicing of the hemoglobin beta chain. HBB splicing reporter cell assay, activation; EGFP reporter with mutant IVS2-654 intron; response scale: normalised to 500 nM splice-correcting PNA. Potency, µM (titrated, usually from 46.1 µM), for the others: at the highest dose activation, actives largely listed as activators. 65,000 tested, 0.06% active. AID 925; further: potency means the concentration at half of the fitted maximal effect; 0% is about no effect
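Compounds were applied for 2 days to HeLa EGFP-654 cells, 500/well in Optimem with 2% FCS. The reporter's EGFP is disrupted by mis-splicing of beta-globin intron IVS2-654. Readout: summed well GFP fluorescence from 488 nm laser scanning; reference was 500 nM antisense […] 654 PNA.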
UbGFP stabilizer – inhibits proteasome, raising ubiquitin-GFP reporter fluorescence; Ubiquitin-GFP reporter cells, proteasome inhibition, GFP fluorescence; response scale: untreated = 0%, 10 µM MG-132 = 100%; Potency, µM (doses to about 45.9 µM), without a hit: top-dose activation (GFP accumulation), usual class: activators; 67,000 tested, under 10 active; active means well fitted activation curve with a large enough effect, not every such curve was filed as active; inconclusive means small, poorly fitted or top-dose-only effect, or another doubt; inactive means no such curve, though single readings can be large or run the other way; further: potency means the concentration at half of the fitted maximal effect
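Proteasome block read as GFP accumulation: ubiquitin(G76V)-GFP U2OS cells exposed to compound (2.9 nM–46 uM) for 4 hr at 37 C. Normalization used untreated cells as 0% and 10 uM MG-132 as 100%; concentration-response curves fitted.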
GFP derepression – epigenetic modulators derepressing GFP locus in mouse cells | Potency, µM (highest dose often 46.1 µM), for the others: at the highest dose GFP derepression (activation) | 68,000 tested, 0.09% active | mouse C127i GFP locus derepression, cytometry, 30 h; further: % of control where 0% means no effect
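Locus derepression in mouse mammary C127i cells whose integrated CMV-GFP reporter is normally silent; GFP expression after 30 h compound treatment was quantified by counting fluorescent cells.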
Active calls of the source: *; ? = inconclusive; · = no result given; [ ] = remark or other dose. Unless noted, the call rests on the fitted dose curve; in most records, active means well fitted curve in the direction sought with a large enough effect; inconclusive means small, poorly fitted or top-dose-only effect, or another doubt; inactive means no such curve, though single readings can be large; an effect the other way counts as inactive or inconclusive.

SMILES	p53ts 39C tox	p53ts 32C kill	Peg3 imprint	HBB splice mod	UbGFP stabilizer	GFP derepression
CCOC(=O)c1ccc(N2C(=O)c3n[nH]c(-c4cccs4)c3C2c2cccc(F)c2)cc1 (stereo unspecified)	6.31µM*	16.6%	-6.7%[10.9 µM]	·	·	·
COc1ccc(-c2cc(=O)c3ccccc3s2)cc1	25.1µM*	12.6µM*	-68.9%	-4.4%	-2.2%	-2.5%
O=C(CSc1cccc2cccnc12)N1CCCC1	-13.9%	2.5%	-36.4%	-2.3%	1.1%	0.631µM*
O=C(c1cc2ccccc2o1)N1CCCCCC1	-0.2%	-3.8%	-50.5%	0.1%	5.2%	2.6%
Cc1ccc2c(=O)c(C(=O)c3cccc(Cl)c3)cn(CC(=O)NC3CCCCC3)c2n1	6.2%	3.4%	-10.8%[10.9 µM]	·	·	·
Cc1cnc(NC(=O)COc2ccccc2Cl)s1	5.01µM*	3.98µM*	-82.8%	0.0%	-0.9%	2.6%
COc1ccccc1C(=O)Nc1ccc2c(c1)OCO2	?	?	-63.4%	-1.3%[9.22 µM]	14.6%	-2.2%
CCOc1ccc(-c2ccc(CO)o2)cc1N	?	15.8µM*	-23.0%[10.9 µM]	·	·	·
CCCCOc1ccc(C(=O)O)cc1	11.7%	4.0%	-36.6%	-1.6%	-0.8%	-3.2%
COc1ccc(-c2cc(=O)c3ccccc3[nH]2)cc1	·	·	-32.6%[97.3 µM]	·	·	·
COc1ccc(-c2nc3cnc(Nc4cccc(OC)c4)nc3n(CCC#N)c2=O)cc1	-5.2%	-2.9%	·	?	?	5.0%[9.22 µM]
COc1ccc(-c2cc(C(=O)Oc3ccc(Br)cc3)c3ccccc3n2)cc1	12.6µM*	?	-17.7%[10.9 µM]	·	·	·
COc1ccc(NC(=O)CCc2c(C)nn(-c3ccc(N4CCCCC4)nn3)c2C)cc1Cl	10µM*	15.8µM*	-29.0%[10.9 µM]	·	·	·
Cc1ccc2nc(-c3ccc(SCC(=O)O)nc3)[nH]c2c1	-14.6%	-12.2%	-65.7%	·	7.5%	-3.4%
CC1=CC(C)(C)Nc2ccc(OC(=O)CN3C(=O)CCC3=O)cc21	15.8µM*	?	·	·	·	·
Cc1ccc(CNC(=O)C2CCN(S(=O)(=O)c3ccc4c(c3)CCCN4C(=O)C3CCC3)CC2)cc1	-25.1%	4.2%	-5.0%[10.9 µM]	·	·	·
Nc1nc(Cl)nc2c1ncn2[C@@H]1O[C@H](CO)[C@@H](O)[C@H]1O	?	20µM*	-2.1%	·	·	13.0%[20.6 µM]
COc1ccc(C(=O)c2c[nH]c3ccccc23)cc1	10µM*	7.94µM*	-26.0%	-3.0%[0.0738 µM]	-3.3%[9.17 µM]	-1.5%
COc1ccc(-c2nc3ccccc3s2)cc1NC(=O)COc1cccc(C)c1	10µM*	-22.3%	-8.9%[10.9 µM]	·	·	·
NC(=O)c1ccccc1N/C=C/C(=O)c1ccccc1	10µM*	5.01µM*	-86.8%	0.1%	-0.3%	0.0%
CCCCn1cc(S(=O)(=O)c2ccc(CC)cc2)c(=O)c2cc(F)c(N3CCOCC3)cc21	·	1.6%	·	·	·	·
COCCCNC(=O)CSc1c2c(nc3ccc(Cl)cc13)CCCC2	?	?	-7.8%[10.9 µM]	·	·	·
CCOC(=O)c1ccc(N2C(=O)c3n[nH]c(-c4cccs4)c3C2c2ccc(C)cc2)cc1 (stereo unspecified)	14.6%	0.1%	20.5%[10.9 µM]	·	·	·
CCOc1ccc(/C=C/c2nc3ccccc3n2S(=O)(=O)c2cccc(Cl)c2)cc1	10µM*	12.6µM*	23.3%[10.9 µM]	·	·	·
O=C(O)c1ccc(COc2ccc(CO)cc2Cl)cc1	-18.7%	-25.8%	-83.9%	-1.7%	-2.6%	2.6%
Cn1c(CNc2ccc(Cl)cc2)nc2ccccc21	?	?	-68.2%	-0.1%	3.6%	4.3%
COc1cccc(Nc2ncc3nc(-c4ccc(Cl)cc4)c(=O)n(CCC#N)c3n2)c1	9.0%	-7.2%	·	10µM*	?	0.6%[9.22 µM]
COCCn1c(CNC(=O)c2cc(OC)c(OC)c(OC)c2)nc2cccnc21	-24.1%	2.1%	-12.4%[10.9 µM]	·	·	·
